In PubChem BioAssay (NCI):
Where “and” joins values, the source holds several entries; their conditions need not be identical. Equal entries are not always repeated. This is part of a sample that, as a whole, favours compounds with a hit. Of some 83,000 tested, about 20% had one in any assay.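 For each line, cells grew in 96-well plates with the test compound present at a single concentration for 48 hours.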 Calls of active or inactive are those of the source. How the source made its calls: active means growth percent below 10; inactive means the rest.

Tests used:
Assay in all cases: NCI-60 one-dose screen, 48 h (100 = growth as untreated, 0 = no growth, -100 = all killed)
Conditions in all cases: 10 µM unless noted
HCT-15 colon = test system: HCT-15 colon
HT29 colon = test system: HT29 colon
SNB-75 CNS = test system: SNB-75 CNS
SNB-19 CNS = test system: SNB-19 CNS
U251 CNS = test system: U251 CNS
PC-3 prostate = test system: PC-3 prostate
SK-MEL-5 melanoma = test system: SK-MEL-5 melanoma
UACC-62 melanoma = test system: UACC-62 melanoma
LOX IMVI melanoma = test system: LOX IMVI melanoma
SK-MEL-28 melanoma = test system: SK-MEL-28 melanoma
SK-MEL-2 melanoma = test system: SK-MEL-2 melanoma
EKVX NSCLC = test system: EKVX NSCLC
SN12C renal = test system: SN12C renal
UO-31 renal = test system: UO-31 renal
TK-10 renal = test system: TK-10 renal
ACHN renal = test system: ACHN renal
CAKI-1 renal = test system: CAKI-1 renal
A498 renal = test system: A498 renal
CCRF-CEM leukemia = test system: CCRF-CEM leukemia
MOLT-4 leukemia = test system: MOLT-4 leukemia

Measured: growth

CC(=O)Oc1ccc(C2(c3ccc(OC(C)=O)cc3)C(=O)Nc3ccccc32)cc1
inactive: HCT-15 colon 67.3% and 73% | HT29 colon 112% and 131% | SNB-75 CNS 85.3% and 158% | SNB-19 CNS 108% and 101% | U251 CNS 108% and 102% | PC-3 prostate 65.3% and 52.3% | SK-MEL-5 melanoma 96.8% and 95% | UACC-62 melanoma 84.2% and 87.3% | LOX IMVI melanoma 53.9% and 46.7% | SK-MEL-28 melanoma 99.6% and 108% | SK-MEL-2 melanoma 90.4% and 80.7% | EKVX NSCLC 86% and 85.8% | SN12C renal 17.7% and 16% | UO-31 renal 81.9% and 85.4% | TK-10 renal 18.3% and 35.6% | ACHN renal 67.6% and 63% | CAKI-1 renal 68.2% and 77.4% | A498 renal 107% and 111% | CCRF-CEM leukemia 97.9% and 86.7% | MOLT-4 leukemia 71.4% and 97.6%

CC(C)(C)C1=CC(=O)C(C(C)(C)C)=CC1=O
inactive: HCT-15 colon 97.9% and 105% | HT29 colon 109% and 99.8% | SNB-75 CNS 104% and 96.6% | SNB-19 CNS 86.2% and 101% | U251 CNS 96.2% and 94.2% | PC-3 prostate 90.8% and 101% | SK-MEL-5 melanoma 93.5% and 108% | UACC-62 melanoma 87.1% and 99.6% | LOX IMVI melanoma 91.6% and 99.5% | SK-MEL-28 melanoma 114% and 109% | SK-MEL-2 melanoma 95.2% and 94.5% | EKVX NSCLC 97.6% and 108% | SN12C renal 93.7% and 102% | UO-31 renal 93.1% and 91.5% | TK-10 renal 102% and 94.6% | ACHN renal 94.5% and 114% | A498 renal 122% | CCRF-CEM leukemia 96.1% and 97.9% | MOLT-4 leukemia 83.4% and 105%

C/C=C(/C(=O)NC(N)=O)C(C)C
inactive: HCT-15 colon 110% | HT29 colon 106% | SNB-75 CNS 120% | SNB-19 CNS 110% | U251 CNS 98.8% | PC-3 prostate 105% | SK-MEL-5 melanoma 115% | UACC-62 melanoma 110% | LOX IMVI melanoma 100% | SK-MEL-28 melanoma 117% | SK-MEL-2 melanoma 109% | EKVX NSCLC 112% | SN12C renal 102% | UO-31 renal 100% | TK-10 renal 117% | ACHN renal 110% | CAKI-1 renal 104% | CCRF-CEM leukemia 111% | MOLT-4 leukemia 92.3%

CS(=O)(=O)c1nsc(N)n1
inactive: HCT-15 colon 107% | HT29 colon 101% | SNB-75 CNS 93.2% | SNB-19 CNS 98.5% | U251 CNS 102% | PC-3 prostate 98% | SK-MEL-5 melanoma 102% | UACC-62 melanoma 102% | LOX IMVI melanoma 98.2% | SK-MEL-28 melanoma 109% | SK-MEL-2 melanoma 96.3% | EKVX NSCLC 108% | SN12C renal 101% | UO-31 renal 91.4% | TK-10 renal 101% | ACHN renal 107% | A498 renal 97.4% | CCRF-CEM leukemia 106% | MOLT-4 leukemia 103%

CCC(C)(O)CCC(C)(O)CC (configuration not stated)
inactive: HCT-15 colon 112% | HT29 colon 113% | SNB-75 CNS 108% | SNB-19 CNS 105% | U251 CNS 104% | PC-3 prostate 98.6% | SK-MEL-5 melanoma 104% | UACC-62 melanoma 108% | LOX IMVI melanoma 98.1% | SK-MEL-28 melanoma 124% | SK-MEL-2 melanoma 116% | EKVX NSCLC 99.4% | SN12C renal 108% | UO-31 renal 91% | TK-10 renal 103% | ACHN renal 111% | CAKI-1 renal 101% | A498 renal 114% | CCRF-CEM leukemia 101% | MOLT-4 leukemia 102%

CC1=CC(=O)c2cccc(NC3=NCCO3)c21
inactive: HCT-15 colon 102% | HT29 colon 101% | SNB-75 CNS 84.6% | SNB-19 CNS 104% | U251 CNS 99.5% | PC-3 prostate 89.1% | SK-MEL-5 melanoma 98.2% | UACC-62 melanoma 87.8% | LOX IMVI melanoma 98.4% | SK-MEL-28 melanoma 108% | SK-MEL-2 melanoma 93.8% | EKVX NSCLC 98.9% | SN12C renal 95.1% | UO-31 renal 86.5% | TK-10 renal 98.3% | ACHN renal 98.7% | CAKI-1 renal 94.2% | A498 renal 110% | CCRF-CEM leukemia 108% | MOLT-4 leukemia 111%

CC1(CO)CCCC1NCCNC1CCCC1(C)CO (configuration not stated)
inactive: HCT-15 colon 96.8% and 99% | HT29 colon 91.3% and 103% | SNB-75 CNS 84.7% and 97.9% | SNB-19 CNS 102% and 103% | U251 CNS 106% | PC-3 prostate 90.9% and 95% | SK-MEL-5 melanoma 99.7% and 101% | UACC-62 melanoma 99% and 102% | LOX IMVI melanoma 98.8% | SK-MEL-28 melanoma 104% and 108% | SK-MEL-2 melanoma 89.9% and 110% | EKVX NSCLC 101% | SN12C renal 98% and 103% | UO-31 renal 105% and 86% | TK-10 renal 108% | ACHN renal 105% and 100% | CAKI-1 renal 99.5% and 92.3% | A498 renal 102% and 111% | CCRF-CEM leukemia 99.6% | MOLT-4 leukemia 115% and 104%

CCOC(=N)c1ccc(C(=N)OCC)cc1
inactive: HCT-15 colon 96.4% | HT29 colon 101% | SNB-75 CNS 103% | SNB-19 CNS 91.4% | U251 CNS 102% | PC-3 prostate 103% | SK-MEL-5 melanoma 95.7% | UACC-62 melanoma 96.8% | LOX IMVI melanoma 98.1% | SK-MEL-28 melanoma 101% | SK-MEL-2 melanoma 103% | EKVX NSCLC 90.2% | SN12C renal 98.4% | UO-31 renal 95.1% | ACHN renal 102% | CAKI-1 renal 99% | CCRF-CEM leukemia 107% | MOLT-4 leukemia 111%

Cc1cc2ccccc2c2cc3ccccc3cc12
inactive: HCT-15 colon 82.4% | HT29 colon 88.3% | SNB-75 CNS 100% | SNB-19 CNS 105% | U251 CNS 102% | PC-3 prostate 90.8% | SK-MEL-5 melanoma 89.8% | UACC-62 melanoma 87.8% | LOX IMVI melanoma 95.4% | SK-MEL-28 melanoma 107% | SK-MEL-2 melanoma 92.6% | EKVX NSCLC 82.7% | SN12C renal 98.3% | UO-31 renal 78.8% | TK-10 renal 98.8% | CAKI-1 renal 88.8% | A498 renal 88.5% | CCRF-CEM leukemia 97% | MOLT-4 leukemia 65.6%

CCNCc1ccccc1
inactive: HCT-15 colon 112% | HT29 colon 98.8% | SNB-75 CNS 102% | SNB-19 CNS 109% | U251 CNS 101% | PC-3 prostate 103% | SK-MEL-5 melanoma 108% | UACC-62 melanoma 100% | LOX IMVI melanoma 97.8% | SK-MEL-28 melanoma 96.9% | SK-MEL-2 melanoma 111% | EKVX NSCLC 111% | SN12C renal 104% | UO-31 renal 86.7% | ACHN renal 110% | CAKI-1 renal 101% | CCRF-CEM leukemia 121% | MOLT-4 leukemia 103%

CC(=O)Nc1cscc1NC(C)=O
inactive: HCT-15 colon 106% | HT29 colon 96.2% | SNB-75 CNS 93.2% | SNB-19 CNS 92.6% | U251 CNS 98.9% | PC-3 prostate 103% | SK-MEL-5 melanoma 99.3% | UACC-62 melanoma 93.7% | LOX IMVI melanoma 98.6% | SK-MEL-28 melanoma 104% | SK-MEL-2 melanoma 139% | EKVX NSCLC 73.2% | SN12C renal 89.1% | UO-31 renal 93.3% | ACHN renal 96.3% | CAKI-1 renal 73.1% | A498 renal 92.9% | CCRF-CEM leukemia 89.2% | MOLT-4 leukemia 111%

CC1NC(C)c2ccc3ccccc3c2O1 (configuration not stated)
inactive: HCT-15 colon 106% | HT29 colon 99.8% | SNB-75 CNS 85.6% | SNB-19 CNS 104% | U251 CNS 109% | PC-3 prostate 93.3% | SK-MEL-5 melanoma 104% | UACC-62 melanoma 93.7% | LOX IMVI melanoma 97.7% | SK-MEL-28 melanoma 111% | SK-MEL-2 melanoma 100% | EKVX NSCLC 123% | SN12C renal 99.1% | UO-31 renal 69.4% | TK-10 renal 110% | CAKI-1 renal 96.7% | CCRF-CEM leukemia 97.9% | MOLT-4 leukemia 105%

Cc1onc(-c2c(F)cccc2Cl)c1-c1ncc(-c2ccc(Cl)cc2)o1
25.4% (inactive) and 6.61% (active): SK-MEL-5 melanoma
inactive: HCT-15 colon 29.5% and 16.4% | HT29 colon 23.3% and 21.8% | SNB-75 CNS 84% and 62% | SNB-19 CNS 80.7% and 40% | U251 CNS 41.1% | PC-3 prostate 31% and 34.5% | UACC-62 melanoma 29.7% and 32.2% | LOX IMVI melanoma 12.5% | SK-MEL-28 melanoma 68.8% and 50.2% | SK-MEL-2 melanoma 104% and 80% | EKVX NSCLC 53% | SN12C renal 71.9% and 37.3% | UO-31 renal 53.4% and 37.7% | TK-10 renal 84% and 53.8% | A498 renal 69.8% and 85.8% | CCRF-CEM leukemia 41.5% | MOLT-4 leukemia 42.4% and 16.1%
